Measurements as given in PubChem BioAssay (NCATS).
Inconclusive results are not listed. Active and inactive are the calls of the source. Unless noted, calls come from the whole dose curve; as a rule, active = well fitted curve in the direction sought with a large enough effect; inconclusive = small, poorly fitted or top-dose-only effect, or another doubt; inactive = no such curve, though single readings can be large; an effect the other way counts as inactive or inconclusive.

Key:
[1] = NFAT Signaling Pathway (AID 444; active = well fitted curve in either direction with a large enough effect, not every such curve was filed as active;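 note: carbachol stimulus at about its EC50 of 1 µM final; % is set by controls: 0 for no effect and ±100 for the full control effect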); conditions: Jurkat NFAT-bla M1, carbachol, beta-lactamase ratio, 5 h; at 17.2 µM (top of the series) unless noted
Procedure, shortened: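 Jurkat cells carrying an NFAT-driven β-lactamase reporter and co-transfected muscarinic M1 receptor were treated with compound plus carbachol (1 uM final, an EC50 level) for 5 h at 37 °C. CCF4 loading followed for 1 h at RT; 460/530 nm ratio gave %activity.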

[2] = Stat Signaling Pathway (AID 446; active = well fitted curve in either direction with a large enough effect, not every such curve was filed as active;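 note: ME-180 cervical cancer cells given 40 pM IL-6 alongside compound; SIE-controlled beta-lactamase reporter measured as 460/530 nm FRET emission ratio; % is set by controls: 0 for no effect and ±100 for the full control effect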); conditions: ME-180 SIE beta-lactamase reporter, IL-6 stimulated, 5 h; at 17.2 µM (top of the series) unless noted
Procedure, shortened: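 Screening format detects activators and inhibitors alike: ME-180 SIE-bla cells stimulated at 40 pM IL-6 for 5 hrs with compound, then dual-emission beta-lactamase read at 405 nm excitation.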

[3] = target: Glucocorticoid receptor (Homo sapiens) (UniProt P04150); assay: GR-GFP Redistribution (AID 450;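 active = compounds whose dose series gives a full or clear partial fitted curve of increased nuclear translocation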; note: potency is the fitted concentration of half-maximal effect)
Chain of Glucocorticoid receptor (Homo sapiens) (P04150 whole entry, looked up, the tested form may be a part): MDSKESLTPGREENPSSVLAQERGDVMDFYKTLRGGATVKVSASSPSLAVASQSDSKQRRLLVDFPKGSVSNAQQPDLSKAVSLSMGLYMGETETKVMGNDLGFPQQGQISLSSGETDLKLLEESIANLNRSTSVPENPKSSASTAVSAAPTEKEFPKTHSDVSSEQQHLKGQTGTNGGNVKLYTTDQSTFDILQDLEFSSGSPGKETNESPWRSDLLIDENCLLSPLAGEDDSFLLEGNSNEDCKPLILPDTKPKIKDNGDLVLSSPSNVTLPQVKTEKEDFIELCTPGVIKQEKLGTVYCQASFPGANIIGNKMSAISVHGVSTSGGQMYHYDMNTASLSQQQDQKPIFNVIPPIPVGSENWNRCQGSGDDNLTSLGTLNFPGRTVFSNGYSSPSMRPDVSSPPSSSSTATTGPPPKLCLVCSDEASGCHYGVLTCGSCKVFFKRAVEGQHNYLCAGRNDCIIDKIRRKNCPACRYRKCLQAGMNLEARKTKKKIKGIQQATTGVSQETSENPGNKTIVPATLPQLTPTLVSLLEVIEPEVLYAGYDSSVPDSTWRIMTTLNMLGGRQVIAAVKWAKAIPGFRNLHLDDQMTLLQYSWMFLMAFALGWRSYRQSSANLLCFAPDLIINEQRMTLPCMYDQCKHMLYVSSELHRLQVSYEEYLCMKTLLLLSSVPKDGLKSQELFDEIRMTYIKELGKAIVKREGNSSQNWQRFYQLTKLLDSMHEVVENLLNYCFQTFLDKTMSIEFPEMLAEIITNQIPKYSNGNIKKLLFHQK

[4] = target: Glucocorticoid receptor (Homo sapiens) (UniProt P04150); assay: GR-EFC Redistribution (AID 451; calls by dose curve; note: potency is the fitted concentration of half-maximal effect); conditions: CHO-K1 GR-EFC translocation, beta-gal luminescence, 2 h
Procedure, shortened: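 CHO-K1 cells stably expressing nuclear-localized β-gal enzyme acceptor and GR fused C-terminally to the enzyme donor fragment; ligand-driven nuclear translocation restores β-gal by complementation. Compounds titrated up to 46 uM final, 2 h at 37 °C; luminescence read.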

[5] = target: Mitogen-activated protein kinase 10 (Mus musculus) (UniProt Q61831); assay: JNK3 AlphaScreen Assay (AID 530; active = well fitted curve in either direction with a large enough effect, not every such curve was filed as active;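 note: kinase came from lysate of stimulated human HepG2 cells; signal reports phosphorylation of biotinylated GST-cJun 1-79 at Ser73 with 10 µM ATP; % is set by controls: 0 for no effect and ±100 for the full control effect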)
Procedure, shortened: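 Inhibitors reduce antibody binding to phosphorylated biotin-cJun, lowering AlphaScreen luminescence. Lysates from HepG2 cells pre-activated by IL-1beta plus TNF-alpha supplied JNK3; compounds were titrated.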

[6] = target: 3',5'-cyclic-AMP phosphodiesterase 4B (Homo sapiens) (UniProt Q07343); assay: qHTS Assay for Inhibitors of PDE-IV (AID 607; active = well fitted activation curve with a large enough effect in the main read-out, with a control signal flat, not every such curve was filed as active; note: % of control where 0% means no effect)
Chain of 3',5'-cyclic-AMP phosphodiesterase 4B (Homo sapiens) (Q07343 whole entry, looked up): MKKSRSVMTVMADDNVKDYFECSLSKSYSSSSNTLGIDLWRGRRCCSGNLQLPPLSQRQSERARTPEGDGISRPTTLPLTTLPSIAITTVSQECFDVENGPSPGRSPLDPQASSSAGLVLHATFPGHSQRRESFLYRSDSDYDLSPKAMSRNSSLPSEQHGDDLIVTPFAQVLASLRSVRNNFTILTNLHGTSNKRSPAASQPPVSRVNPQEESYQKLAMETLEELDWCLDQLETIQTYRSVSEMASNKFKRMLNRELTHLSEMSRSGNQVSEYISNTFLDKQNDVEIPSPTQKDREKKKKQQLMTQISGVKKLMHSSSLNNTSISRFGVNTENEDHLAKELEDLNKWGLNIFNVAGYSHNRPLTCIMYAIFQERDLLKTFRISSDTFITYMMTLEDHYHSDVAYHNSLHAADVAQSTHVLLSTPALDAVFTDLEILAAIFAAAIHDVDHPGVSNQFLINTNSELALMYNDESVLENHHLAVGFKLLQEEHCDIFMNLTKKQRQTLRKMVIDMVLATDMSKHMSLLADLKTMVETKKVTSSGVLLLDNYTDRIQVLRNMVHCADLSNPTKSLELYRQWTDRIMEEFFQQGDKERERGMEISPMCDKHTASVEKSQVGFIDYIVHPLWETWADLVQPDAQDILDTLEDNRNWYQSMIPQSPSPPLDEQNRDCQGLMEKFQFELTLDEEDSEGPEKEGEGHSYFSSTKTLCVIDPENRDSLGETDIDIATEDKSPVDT
Procedure, shortened: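 The readout is membrane depolarisation from a cAMP-sensing CNG channel, detected with a potential dye at ex 535/em 590. Cells were HEK293-derived (endogenous PDE-IV) at 1000 cells/well, titrated up to 22.9 uM final.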

[7] = target: ATP-dependent 6-phosphofructokinase (Trypanosoma brucei brucei) (UniProt O15648); assay: qHTS Assay to Find Inhibitors of T. brucei phosphofructokinase: hit validation (AID 492961);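 note: luminescence reports ADP formed as PFK phosphorylates fructose-6-phosphate with ATP; % is set by controls: 0 for no effect and ±100 for the full control effect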
Chain of ATP-dependent 6-phosphofructokinase (Trypanosoma brucei brucei) (O15648 whole entry, looked up): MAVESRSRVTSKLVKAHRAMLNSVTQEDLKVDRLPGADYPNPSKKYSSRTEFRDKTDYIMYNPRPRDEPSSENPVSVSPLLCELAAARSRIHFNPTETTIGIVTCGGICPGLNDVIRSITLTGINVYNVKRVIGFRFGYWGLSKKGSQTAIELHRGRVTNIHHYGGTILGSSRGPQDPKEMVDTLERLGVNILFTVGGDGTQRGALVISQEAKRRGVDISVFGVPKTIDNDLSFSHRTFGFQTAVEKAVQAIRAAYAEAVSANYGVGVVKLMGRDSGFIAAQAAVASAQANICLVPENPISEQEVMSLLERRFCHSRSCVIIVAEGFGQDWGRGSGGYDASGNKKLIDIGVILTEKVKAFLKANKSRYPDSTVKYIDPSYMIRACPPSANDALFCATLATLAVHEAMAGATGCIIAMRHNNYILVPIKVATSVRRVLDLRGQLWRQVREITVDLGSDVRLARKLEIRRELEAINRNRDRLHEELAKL
Procedure, shortened: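 Percent activity derived from corrected luminescence, normalized between 0x and 1x enzyme controls, then fitted to concentration-response curves. Conditions: 1.25 nM PFK, 0.1 mM ATP, 0.5 mM F6P, 45 min RT.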

[8] = target: Ubiquitin carboxyl-terminal hydrolase 1 (Homo sapiens) (UniProt O94782); assay: Inhibitors of USP1/UAF1: Pilot qHTS (AID 504865);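 note: rhodamine fluorescence freed from ubiquitin-rhodamine substrate followed over time; top concentration of the series differs between compounds; % is set by controls: 0 for no effect and ±100 for the full control effect; nearly all actives have a fitted effect of over 35% in size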
Chain of Ubiquitin carboxyl-terminal hydrolase 1 (Homo sapiens) (O94782 whole entry, looked up): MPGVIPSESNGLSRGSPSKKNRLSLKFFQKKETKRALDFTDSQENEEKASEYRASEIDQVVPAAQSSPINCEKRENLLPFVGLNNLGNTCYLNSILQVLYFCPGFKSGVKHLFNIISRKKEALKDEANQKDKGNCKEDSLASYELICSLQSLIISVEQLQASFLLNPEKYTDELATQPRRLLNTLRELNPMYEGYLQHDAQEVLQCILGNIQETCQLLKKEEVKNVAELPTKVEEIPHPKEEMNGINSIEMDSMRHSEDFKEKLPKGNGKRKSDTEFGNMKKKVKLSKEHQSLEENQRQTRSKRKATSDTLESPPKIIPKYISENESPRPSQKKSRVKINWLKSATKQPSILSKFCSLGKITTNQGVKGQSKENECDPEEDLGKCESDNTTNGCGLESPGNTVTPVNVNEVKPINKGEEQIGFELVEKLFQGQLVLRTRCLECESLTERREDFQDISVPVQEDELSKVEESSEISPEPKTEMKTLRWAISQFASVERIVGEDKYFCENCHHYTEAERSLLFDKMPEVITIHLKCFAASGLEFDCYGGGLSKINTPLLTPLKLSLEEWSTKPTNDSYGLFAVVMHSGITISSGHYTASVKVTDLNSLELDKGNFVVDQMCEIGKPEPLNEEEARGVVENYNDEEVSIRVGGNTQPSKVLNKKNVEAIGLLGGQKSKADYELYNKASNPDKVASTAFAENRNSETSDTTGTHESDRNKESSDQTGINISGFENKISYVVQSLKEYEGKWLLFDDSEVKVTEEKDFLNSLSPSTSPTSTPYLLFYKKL
Procedure, shortened: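 In 50mM HEPES pH 7.8 containing 0.5mM EDTA, 1mM TCEP, 0.1 mg/ml BSA and 0.01% Tween-20, 1nM USP1/UAF1 is exposed to compound for 15 min, then Ub-Rho (150nM final) is added and fluorescence is read over time.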

[9] = target: Luciferin 4-monooxygenase (Photinus pyralis) (UniProt P08659); assay: Biochemical firefly luciferase enzyme assay for NPC (AID 624030);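 note: purified P. pyralis luciferase at 10 nM with luciferin and ATP substrate; 0% = DMSO and -100% = full luciferase inhibition by PTC124 control; nearly all actives have a fitted effect of over 70% in size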
Chain of Luciferin 4-monooxygenase (Photinus pyralis) (P08659 whole entry, looked up): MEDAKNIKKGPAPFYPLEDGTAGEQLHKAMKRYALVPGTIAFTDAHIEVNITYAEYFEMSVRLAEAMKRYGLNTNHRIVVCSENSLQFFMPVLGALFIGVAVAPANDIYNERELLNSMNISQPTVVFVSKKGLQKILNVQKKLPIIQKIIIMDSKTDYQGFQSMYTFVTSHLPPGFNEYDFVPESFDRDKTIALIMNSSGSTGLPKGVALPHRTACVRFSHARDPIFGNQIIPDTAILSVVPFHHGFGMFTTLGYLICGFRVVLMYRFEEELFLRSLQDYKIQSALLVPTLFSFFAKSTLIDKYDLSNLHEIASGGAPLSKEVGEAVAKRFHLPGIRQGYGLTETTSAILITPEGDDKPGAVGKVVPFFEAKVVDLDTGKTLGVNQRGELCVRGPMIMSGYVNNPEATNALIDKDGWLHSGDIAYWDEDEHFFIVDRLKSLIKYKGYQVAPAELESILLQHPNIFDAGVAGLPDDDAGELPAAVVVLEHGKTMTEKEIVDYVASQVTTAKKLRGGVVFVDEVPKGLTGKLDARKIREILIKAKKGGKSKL
Procedure, shortened: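 Counter-screen for direct inhibition of the luciferase enzyme by approved-drug library compounds, run at 10 nM enzyme in 50 mM Tris acetate (final). Luminescence was read within 5 min of enzyme-buffer addition and normalized to PTC124 versus DMSO (0%).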

[10] = S16 Schwann cell PMP22 intronic element firefly luciferase assay (AID 624032);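 note: plate controls were DMSO for no effect and PTC124 positive control mean for full effect; nearly all actives have a fitted effect of over 30% in size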
Procedure, shortened: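 Rat S16 Schwann cells stably carrying a PMP22 intronic element-driven Fluc reporter were seeded overnight, then exposed to compounds for 24 h at 37 °C. Luminescence was normalized to PTC124 (positive control) and DMSO (0% activity).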

[11] = qHTS profiling for inhibitors of Plasmodium falciparum proliferation (AID 504749);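 note: 0% = DMSO vehicle and full inhibition = artemisinin control; nearly all actives have a fitted effect of over 60% in size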; conditions: P. falciparum in erythrocytes, SYBR Green DNA, 72 h, at 12.8 µM (top of the series)
Procedure, shortened: (§1)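 Parasite proliferation within erythrocytes, 72 h exposure. Endpoint: SYBR Green I fluorescence after overnight lysis at room temperature. Controls: 0.29 uM artemisinin, DMSO.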

[12] = system: 3D7; assay: as above; conditions: P. falciparum in erythrocytes, SYBR Green DNA, 72 h; series mostly up to 28.7 µM
Procedure, shortened: as §1

[13] = system: 7G8; assay: as above; conditions: P. falciparum in erythrocytes, SYBR Green DNA, 72 h; series mostly up to 28.7 µM
Procedure, shortened: as §1

[14] = system: AA1029; assay: as above; conditions: P. falciparum in erythrocytes, SYBR Green DNA, 72 h; series mostly up to 28.7 µM
Procedure, shortened: as §1

[15] = system: AS120; assay: as above; conditions: P. falciparum in erythrocytes, SYBR Green DNA, 72 h; series mostly up to 28.7 µM
Procedure, shortened: as §1

[16] = system: ATS189; assay: as above; conditions: P. falciparum in erythrocytes, SYBR Green DNA, 72 h; series mostly up to 28.7 µM
Procedure, shortened: as §1

[17] = system: ATS95; assay: as above; conditions: P. falciparum in erythrocytes, SYBR Green DNA, 72 h; series mostly up to 28.7 µM
Procedure, shortened: as §1

[18] = system: C2A; assay: as above; conditions: P. falciparum in erythrocytes, SYBR Green DNA, 72 h; series mostly up to 28.7 µM
Procedure, shortened: as §1

[19] = system: CP185; assay: as above; conditions: P. falciparum in erythrocytes, SYBR Green DNA, 72 h; series mostly up to 28.7 µM
Procedure, shortened: as §1

[20] = system: CP191; assay: as above; conditions: P. falciparum in erythrocytes, SYBR Green DNA, 72 h; series mostly up to 28.7 µM
Procedure, shortened: as §1

[21] = system: CP192; assay: as above; conditions: P. falciparum in erythrocytes, SYBR Green DNA, 72 h; series mostly up to 28.7 µM
Procedure, shortened: as §1

[22] = system: CP194; assay: as above; conditions: P. falciparum in erythrocytes, SYBR Green DNA, 72 h; series mostly up to 28.7 µM
Procedure, shortened: as §1

[23] = system: CP201; assay: as above; conditions: P. falciparum in erythrocytes, SYBR Green DNA, 72 h; series mostly up to 28.7 µM
Procedure, shortened: as §1

[24] = system: CP203; assay: as above; conditions: P. falciparum in erythrocytes, SYBR Green DNA, 72 h; series mostly up to 28.7 µM
Procedure, shortened: as §1

[25] = system: CP211; assay: as above; conditions: P. falciparum in erythrocytes, SYBR Green DNA, 72 h; series mostly up to 28.7 µM
Procedure, shortened: as §1

[26] = system: CP215; assay: as above; conditions: P. falciparum in erythrocytes, SYBR Green DNA, 72 h; series mostly up to 28.7 µM
Procedure, shortened: as §1

[27] = system: CP217; assay: as above; conditions: P. falciparum in erythrocytes, SYBR Green DNA, 72 h; series mostly up to 28.7 µM
Procedure, shortened: as §1

[28] = system: CP237; assay: as above; conditions: P. falciparum in erythrocytes, SYBR Green DNA, 72 h; series mostly up to 28.7 µM
Procedure, shortened: as §1

[29] = system: CP238; assay: as above; conditions: P. falciparum in erythrocytes, SYBR Green DNA, 72 h; series mostly up to 28.7 µM
Procedure, shortened: as §1

[30] = system: CP247; assay: as above; conditions: P. falciparum in erythrocytes, SYBR Green DNA, 72 h; series mostly up to 28.7 µM
Procedure, shortened: as §1

[31] = system: CP250; assay: as above; conditions: P. falciparum in erythrocytes, SYBR Green DNA, 72 h; series mostly up to 28.7 µM
Procedure, shortened: as §1

[32] = system: CP252; assay: as above; conditions: P. falciparum in erythrocytes, SYBR Green DNA, 72 h; series mostly up to 28.7 µM
Procedure, shortened: as §1

[33] = system: CP256; assay: as above; conditions: P. falciparum in erythrocytes, SYBR Green DNA, 72 h; series mostly up to 28.7 µM
Procedure, shortened: as §1

[34] = system: CP260; assay: as above; conditions: P. falciparum in erythrocytes, SYBR Green DNA, 72 h; series mostly up to 28.7 µM
Procedure, shortened: as §1

C[C@H](O)[C@@H]1C(=O)N2C(C(=O)O)=C(SCCN=CN)C[C@@H]12
inactive: activity change, negative = inhibition [1] -9.39% | activity, negative = inhibition [2] -2.21% | Potency [3] > 20.6 µM | Potency [4] > 20.6 µM | Potency [5] | Potency [6] | Potency [7] | Potency [8] | Potency [9] | Potency [10] | activity, negative = inhibition ([11]; parasite line A) 7.64% | activity, negative = inhibition ([11]; parasite line B) 5.5% | Potency [12] | Potency [13] | Potency [14] | Potency [15] | Potency [16] | Potency [17] | Potency [18] | Potency [19] | Potency [20] | Potency [21] | Potency [22] | Potency [23] | Potency [24] | Potency [25] | Potency [26] | Potency [27] | Potency [28] | Potency [29] | Potency [30] | Potency [31] | Potency [32] | Potency [33] | Potency [34]
